For seven sequences, binding signal results are on record in PMC7862700, “An all-to-all approach to the identification of sequence-specific readers for epigenetic DNA modifications on cytosine”.

What all share (test): DAPPL (digital affinity profiling via proximity ligation, sequencing); 10 mM Tris-HCl pH 7.5, 50 mM NaCl, 1 mM DTT, 4% glycerol, room temperature, 30 min; GST-TFs on glutathione beads, 16-mer random dsDNA library, 0.1% formaldehyde crosslink after washing; high values mean tight binding
Settings in all cases: protein: recombinant; tags: N-terminal GST; dsDNA, one strand shown

Experiment [1] deals with T1, FLI1 (Homo sapiens, UniProt Q01543 1-452).
T1 sequence: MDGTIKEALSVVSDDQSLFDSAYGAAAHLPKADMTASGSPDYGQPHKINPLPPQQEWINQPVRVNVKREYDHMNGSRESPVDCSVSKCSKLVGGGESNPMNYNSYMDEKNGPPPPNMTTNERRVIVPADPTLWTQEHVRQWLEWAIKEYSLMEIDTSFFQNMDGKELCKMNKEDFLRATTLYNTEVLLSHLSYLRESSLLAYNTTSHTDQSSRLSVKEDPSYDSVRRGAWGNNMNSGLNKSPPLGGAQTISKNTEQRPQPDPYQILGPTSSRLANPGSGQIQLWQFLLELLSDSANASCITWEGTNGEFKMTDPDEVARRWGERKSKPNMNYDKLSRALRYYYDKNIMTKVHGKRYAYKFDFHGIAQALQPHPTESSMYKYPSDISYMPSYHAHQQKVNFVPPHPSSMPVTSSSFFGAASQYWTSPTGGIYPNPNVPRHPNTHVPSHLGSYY
A digest of the protocol: (§1)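 Beads coated with glutathione captured GST-fused human transcription factors that had been expressed in yeast, and the factors were then given DNA barcodes and pooled with a tag-only sample. The pools were incubated with 200 nmole of a random double-stranded 16-mer DNA library in Tris/NaCl/DTT/glycerol buffer for 30 min at room temperature, washed, crosslinked with 0.1% formaldehyde and proximity-ligated with BsaI/T4 ligase at 37 °C for 1 h. PCR amplification and Illumina NextSeq500 sequencing came last. Binding signal is each hexamer's read frequency for a factor divided by its frequency for the tag-only sample.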

Experiment [2] addresses T2, ELK1 (Homo sapiens, UniProt P19419 1-428).
T2 sequence: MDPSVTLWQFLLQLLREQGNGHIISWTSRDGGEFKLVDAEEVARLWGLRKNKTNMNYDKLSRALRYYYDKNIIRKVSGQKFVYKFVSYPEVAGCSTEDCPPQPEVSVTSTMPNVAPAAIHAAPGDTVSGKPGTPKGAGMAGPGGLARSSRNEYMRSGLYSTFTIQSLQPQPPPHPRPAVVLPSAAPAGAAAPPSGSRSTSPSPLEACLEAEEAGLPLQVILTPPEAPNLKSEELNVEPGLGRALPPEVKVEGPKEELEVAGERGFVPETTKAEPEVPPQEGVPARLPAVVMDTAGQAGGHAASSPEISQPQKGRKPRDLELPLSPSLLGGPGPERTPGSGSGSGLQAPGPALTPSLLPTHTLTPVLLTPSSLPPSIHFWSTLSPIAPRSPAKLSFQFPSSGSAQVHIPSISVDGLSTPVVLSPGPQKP
A digest of the protocol: as §1

Experiment [3] deals with T3, GABPA (Homo sapiens, UniProt Q06546 1-454).
T3 sequence: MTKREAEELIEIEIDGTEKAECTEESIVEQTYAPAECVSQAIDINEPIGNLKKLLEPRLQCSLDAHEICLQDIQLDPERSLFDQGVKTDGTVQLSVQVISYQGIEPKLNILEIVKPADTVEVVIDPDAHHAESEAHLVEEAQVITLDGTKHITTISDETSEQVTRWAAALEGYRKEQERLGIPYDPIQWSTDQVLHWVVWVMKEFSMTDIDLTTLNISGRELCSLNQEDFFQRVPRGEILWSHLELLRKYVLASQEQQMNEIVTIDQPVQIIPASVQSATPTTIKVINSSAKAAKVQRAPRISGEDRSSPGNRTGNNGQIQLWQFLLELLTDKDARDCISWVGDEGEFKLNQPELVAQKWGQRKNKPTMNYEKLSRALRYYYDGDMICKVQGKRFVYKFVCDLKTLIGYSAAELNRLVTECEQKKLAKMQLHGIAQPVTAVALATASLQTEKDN
A digest of the protocol:
as §1

In experiment [4] the target is T4, ERG (Homo sapiens, UniProt P11308 1-479).
T4 sequence: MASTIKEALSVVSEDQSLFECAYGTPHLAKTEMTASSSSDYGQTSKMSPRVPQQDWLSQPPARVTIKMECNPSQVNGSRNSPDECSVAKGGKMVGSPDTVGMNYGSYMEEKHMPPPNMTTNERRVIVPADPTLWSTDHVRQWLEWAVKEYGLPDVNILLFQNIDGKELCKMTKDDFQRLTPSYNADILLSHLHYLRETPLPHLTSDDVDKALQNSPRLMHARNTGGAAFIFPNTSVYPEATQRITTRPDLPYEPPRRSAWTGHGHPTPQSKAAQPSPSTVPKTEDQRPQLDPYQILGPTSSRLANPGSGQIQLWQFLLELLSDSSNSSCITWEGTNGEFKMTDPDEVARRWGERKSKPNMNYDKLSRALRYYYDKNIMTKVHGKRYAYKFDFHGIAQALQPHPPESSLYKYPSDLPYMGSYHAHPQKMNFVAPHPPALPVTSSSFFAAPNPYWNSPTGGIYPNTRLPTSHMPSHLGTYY
A digest of the protocol:
as §1

Experiment [5] has as its target ELF1 (Homo sapiens, UniProt P32519 1-619). A digest of the protocol:
as §1

Experiment [6] addresses T5, EHF (Homo sapiens, UniProt Q9NZC4 1-300).
T5 sequence: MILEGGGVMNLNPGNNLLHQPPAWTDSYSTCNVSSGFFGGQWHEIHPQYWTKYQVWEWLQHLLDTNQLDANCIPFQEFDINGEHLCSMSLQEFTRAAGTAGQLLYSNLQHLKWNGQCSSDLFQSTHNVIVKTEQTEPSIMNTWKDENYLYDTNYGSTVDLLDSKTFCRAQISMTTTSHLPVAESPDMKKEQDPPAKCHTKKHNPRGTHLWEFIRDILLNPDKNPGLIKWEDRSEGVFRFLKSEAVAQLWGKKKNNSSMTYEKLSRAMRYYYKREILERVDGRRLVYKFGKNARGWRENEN
The method in brief:
as §1

For experiment [7], the target named is SPI1 (Homo sapiens, UniProt P17947 1-270). A digest of the protocol: as §1
For experiment [8], the target named is SPIB (Homo sapiens, UniProt Q01892 1-262). A digest of the protocol: as §1
The target in experiment [9] is T6, ELK3 (Homo sapiens, UniProt P41970 1-407).
T6 sequence: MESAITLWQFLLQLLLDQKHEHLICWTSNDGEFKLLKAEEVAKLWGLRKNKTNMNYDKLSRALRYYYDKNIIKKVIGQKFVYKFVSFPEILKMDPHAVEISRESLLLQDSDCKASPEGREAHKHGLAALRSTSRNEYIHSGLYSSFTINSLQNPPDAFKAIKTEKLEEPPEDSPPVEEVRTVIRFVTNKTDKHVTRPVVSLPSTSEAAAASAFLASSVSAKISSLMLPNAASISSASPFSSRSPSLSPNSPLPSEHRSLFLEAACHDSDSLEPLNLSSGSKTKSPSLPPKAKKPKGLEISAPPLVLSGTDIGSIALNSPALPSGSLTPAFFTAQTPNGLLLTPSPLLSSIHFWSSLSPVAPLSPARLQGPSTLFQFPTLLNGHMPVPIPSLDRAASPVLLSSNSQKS
A digest of the protocol: as §1

Chain of SPIB (Q01892 whole entry): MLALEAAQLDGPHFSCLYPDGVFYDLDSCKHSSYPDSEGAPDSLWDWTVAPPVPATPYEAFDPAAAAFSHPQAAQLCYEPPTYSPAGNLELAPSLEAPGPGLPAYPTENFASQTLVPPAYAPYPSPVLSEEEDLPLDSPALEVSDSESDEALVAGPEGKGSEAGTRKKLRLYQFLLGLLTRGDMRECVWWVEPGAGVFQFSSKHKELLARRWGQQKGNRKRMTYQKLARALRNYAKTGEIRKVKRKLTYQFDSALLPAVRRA
Chain of ELF1 (P32519 whole entry): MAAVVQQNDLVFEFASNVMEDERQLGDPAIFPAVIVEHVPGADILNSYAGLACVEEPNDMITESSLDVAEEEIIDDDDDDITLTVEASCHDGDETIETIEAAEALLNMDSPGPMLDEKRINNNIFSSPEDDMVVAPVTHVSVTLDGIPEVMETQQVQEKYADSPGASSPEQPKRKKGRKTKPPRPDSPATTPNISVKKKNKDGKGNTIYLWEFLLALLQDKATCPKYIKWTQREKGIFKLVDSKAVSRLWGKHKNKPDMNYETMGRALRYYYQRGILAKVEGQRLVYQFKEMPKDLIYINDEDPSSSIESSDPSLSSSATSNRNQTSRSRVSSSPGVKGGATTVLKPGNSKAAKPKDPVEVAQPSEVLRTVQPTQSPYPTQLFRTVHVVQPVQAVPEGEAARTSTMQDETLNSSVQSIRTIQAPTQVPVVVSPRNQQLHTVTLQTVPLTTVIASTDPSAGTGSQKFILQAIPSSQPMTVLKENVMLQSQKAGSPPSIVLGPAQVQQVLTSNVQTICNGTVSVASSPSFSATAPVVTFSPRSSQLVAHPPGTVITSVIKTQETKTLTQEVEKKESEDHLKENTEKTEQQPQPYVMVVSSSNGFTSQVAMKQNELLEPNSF

For the sequence CTCCTC, the binding signal is 1.36 fold enrichment (6-mer frequency, TF over GST control) in experiment [1]; 1.38 fold enrichment (6-mer frequency, TF over GST control) in experiment [2]; 1.39 fold enrichment (6-mer frequency, TF over GST control) in experiment [3]; 1.26 fold enrichment (6-mer frequency, TF over GST control) in [4]; 1.32 fold enrichment (6-mer frequency, TF over GST control) in experiment [5]; 1.54 fold enrichment (6-mer frequency, TF over GST control) in experiment [6]. Further, the binding signal in experiment [7] was 1.39 fold enrichment (6-mer frequency, TF over GST control); in experiment [8] it was 1.4 fold enrichment (6-mer frequency, TF over GST control); in experiment [9], 1.31 fold enrichment (6-mer frequency, TF over GST control).

For the sequence TATGAT, the binding signal is 1.21 fold enrichment (6-mer frequency, TF over GST control) in [1]; 1.18 fold enrichment (6-mer frequency, TF over GST control) in [2]; 1.22 fold enrichment (6-mer frequency, TF over GST control) in experiment [3]; 1.2 fold enrichment (6-mer frequency, TF over GST control) in [4]; 1.24 fold enrichment (6-mer frequency, TF over GST control) in experiment [5]; 1.27 fold enrichment (6-mer frequency, TF over GST control) in [6]. In addition, the binding signal in [7] is 1.18 fold enrichment (6-mer frequency, TF over GST control); in [8] it was 1.23 fold enrichment (6-mer frequency, TF over GST control); in experiment [9], 1.23 fold enrichment (6-mer frequency, TF over GST control).

With ATTCCG, the binding signal was 1.84 fold enrichment (6-mer frequency, TF over GST control) in [1]; 1.84 fold enrichment (6-mer frequency, TF over GST control) in experiment [2]; 1.65 fold enrichment (6-mer frequency, TF over GST control) in [3]; 1.82 fold enrichment (6-mer frequency, TF over GST control) in experiment [4]; 1.61 fold enrichment (6-mer frequency, TF over GST control) in experiment [5]; 1.86 fold enrichment (6-mer frequency, TF over GST control) in [6]. The binding signal in [7] was 1.69 fold enrichment (6-mer frequency, TF over GST control); in experiment [8], 1.78 fold enrichment (6-mer frequency, TF over GST control); in [9], 1.78 fold enrichment (6-mer frequency, TF over GST control).

CTCACA: the binding signal is 1.29 fold enrichment (6-mer frequency, TF over GST control) in [1]; 1.3 fold enrichment (6-mer frequency, TF over GST control) in [2]; 1.38 fold enrichment (6-mer frequency, TF over GST control) in [3]; 1.34 fold enrichment (6-mer frequency, TF over GST control) in experiment [4]; 1.35 fold enrichment (6-mer frequency, TF over GST control) in [5]; 1.42 fold enrichment (6-mer frequency, TF over GST control) in [6]. Besides, the binding signal in experiment [7] was 1.27 fold enrichment (6-mer frequency, TF over GST control); in experiment [8], 1.38 fold enrichment (6-mer frequency, TF over GST control); in [9], 1.41 fold enrichment (6-mer frequency, TF over GST control).

In the case of CTACTG, the binding signal in experiment [1] is 1.31 fold enrichment (6-mer frequency, TF over GST control); in experiment [2], 1.28 fold enrichment (6-mer frequency, TF over GST control); in [3], 1.35 fold enrichment (6-mer frequency, TF over GST control); in experiment [4], 1.22 fold enrichment (6-mer frequency, TF over GST control); in [5], 1.34 fold enrichment (6-mer frequency, TF over GST control); in experiment [6] it was 1.33 fold enrichment (6-mer frequency, TF over GST control). Moreover, the binding signal in [7] was 1.23 fold enrichment (6-mer frequency, TF over GST control); in [8] it was 1.05 fold enrichment (6-mer frequency, TF over GST control); in experiment [9] it was 1.09 fold enrichment (6-mer frequency, TF over GST control).

As to CCCTTA, the binding signal in experiment [1] was 1.29 fold enrichment (6-mer frequency, TF over GST control); in [2], 1.24 fold enrichment (6-mer frequency, TF over GST control); in [3] it was 1.24 fold enrichment (6-mer frequency, TF over GST control); in [4], 1.28 fold enrichment (6-mer frequency, TF over GST control); in experiment [5], 1.3 fold enrichment (6-mer frequency, TF over GST control); in [6], 1.32 fold enrichment (6-mer frequency, TF over GST control). The binding signal is 1.31 fold enrichment (6-mer frequency, TF over GST control) in experiment [7]; 1.35 fold enrichment (6-mer frequency, TF over GST control) in [8]; 1.25 fold enrichment (6-mer frequency, TF over GST control) in experiment [9].

In the case of ATTGTT, the binding signal in [1] is 1.49 fold enrichment (6-mer frequency, TF over GST control); in experiment [2], 1.42 fold enrichment (6-mer frequency, TF over GST control); in experiment [3] it was 1.55 fold enrichment (6-mer frequency, TF over GST control); in experiment [4] it was 1.48 fold enrichment (6-mer frequency, TF over GST control); in [5] it was 1.38 fold enrichment (6-mer frequency, TF over GST control); in experiment [6] it was 1.53 fold enrichment (6-mer frequency, TF over GST control). The binding signal in experiment [7] is 1.45 fold enrichment (6-mer frequency, TF over GST control); in experiment [8], 1.57 fold enrichment (6-mer frequency, TF over GST control); in experiment [9] it was 1.55 fold enrichment (6-mer frequency, TF over GST control).
